SMILES strings stand for the structures. In all, about 350,000 compounds went through this assay and about 6,000 (1.7%) were called active. Another 5% or so got no clear call; they are omitted. Rule as the data show it: active = CPE inhibition above about 20% (passing the limit was not always enough); inconclusive = no clear call, values can overlap the other calls; tested in BHK-21 cells. This excerpt belongs to a sample that is enriched for actives.

The test is described as follows: protection of cells from dengue 2 killing – plate reader, single concentration, primary screen (AID 651640).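 Also: 0% = median of neutral control wells and 100% = median of positive control wells.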 Conditions: DENV2-infected cells, cytopathic effect rescue, at 9.99 µM, active compounds read high. (Cytopathic effects are the visible damage that an infection or toxin causes in cultured cells.)
For the molecule `COCC#Cc1ccc([C@H]2[C@H](CO)N3CCCCN(Cc4ccncc4)C[C@@H]23)cc1`, the CPE inhibition is 3.44% (inactive).
For the molecule `CCCC#Cc1cnc2c(c1)C(=O)N([C@H](C)CO)C[C@@H](C)[C@@H](CN(C)C(=O)C1CCOCC1)O2`, the CPE inhibition was -8.59% (inactive).
Regarding `Nc1ncnc2c1ncn2[C@@H]1O[C@H](C(=O)N[C@@H](CCc2ccccc2)C(=O)N2CCCN(Cc3cccs3)CC2)[C@@H](O)[C@H]1O`, the CPE inhibition was -8.03% (inactive).
With `C[C@H](CO)N1C[C@H](C)[C@H](CN(C)C(=O)NC2CCCCC2)Oc2c(NC(=O)C3CC3)cccc2C1=O`, the CPE inhibition was 20.6% (active).
With `Cc1ccccc1S(=O)(=O)N1[C@@H](c2cccc(Cl)c2)C(C(=O)O)=CC[C@H]1c1ccc(Cl)cc1` the figure was 6.18% (inactive); with `O=C(c1cccnc1)N1CC[C@H]2[C@H](CO)Nc3ccc(-c4ccc(F)cc4)cc3[C@H]21`, 1.83% (inactive); with `O=C(CC1CC1)N1[C@@H]2CN(S(=O)(=O)c3ccccc3F)c3ccccc3[C@@H]2[C@@H]1CO`, 2.67% (inactive).
With `CC(C)NC(=O)N1[C@@H]2c3ccc(-c4ccc(F)cc4)c(=O)n3C[C@@H]2[C@@H](CO)[C@@H]1C(=O)N1CCOCC1` the figure was 69.3% (active); with `COc1ccc2c3c([nH]c2c1)[C@H](CO)N(C(=O)CN1CCOCC1)CC31CN(C(C)=O)C1`, 4.54% (inactive); with `O=C(Nc1ccc(-c2ccccc2)cc1)[C@@H]1[C@@H](CO)[C@@H]2Cn3c(cccc3=O)[C@H]1N2Cc1ccncc1`, -0.731% (inactive).
With `C[C@@H]1CCCCO[C@H](CN(C)C(=O)CCC(F)(F)F)[C@H](C)CN([C@H](C)CO)C(=O)c2cc(NC(=O)NC3CCCCC3)ccc2O1` the figure was 0.687% (inactive); with `CNC[C@H]1Oc2cc(C#CC(C)(C)O)ccc2S(=O)(=O)N([C@@H](C)CO)C[C@@H]1C`, 29.3% (active); with `Cc1ccc(S(=O)(=O)Nc2ccc3c(c2)C(=O)N([C@H](C)CO)C[C@H](C)[C@@H](CN(C)S(=O)(=O)c2cn(C)cn2)OCCCC[C@H](C)O3)cc1`, 39.2% (active).
`CO[C@H]1CN(C)C(=O)c2cc(NC(=O)C3CC3)ccc2OC[C@@H](C)NC[C@H]1C`: the CPE inhibition was -4.67% (inactive).
With `COc1cccc(S(=O)(=O)N2CC3(CCN(C)CC3)c3c(n(C)c4cc(OC)ccc34)[C@H]2CO)c1` the figure was 3.74% (inactive); with `COc1ccc2c3c(n(C)c2c1)[C@H](CO)N(C(=O)C1CCCC1)CC31CCN(C(=O)c2ccncc2)CC1`, 4.15% (inactive); with `CCOc1ccc(Oc2nc(C)cc(OC)n2)nn1`, 71.4% (active).
With `COc1ccc(CCC(=O)N2CCN(S(=O)(=O)c3ccc(OC)cc3)CC2)cc1` the figure was -8.26% (inactive); with `O=C(Nc1ccc(CN2CCOCC2)cc1)c1cc(Cl)ccc1Cl`, 0.583% (inactive); with `C[C@@H]1CCCCO[C@@H](CN(C)S(=O)(=O)c2cn(C)cn2)[C@H](C)CN([C@@H](C)CO)C(=O)c2cc(NC(=O)Nc3ccccc3)ccc2O1`, -1.09% (inactive).
With `C[C@@H]1CN([C@H](C)CO)S(=O)(=O)c2ccc(Br)cc2O[C@@H]1CN(C)Cc1cncnc1` the figure was 19.1% (inactive).
Regarding `C[C@H](CO)N1C[C@H](C)[C@@H](CN(C)CC2CC2)OCCCC[C@H](C)Oc2ccc(NC(=O)Cc3ccccc3)cc2C1=O`, the CPE inhibition was 57.8% (active).
Turning to `C[C@@H]1CN([C@@H](C)CO)C(=O)c2cccc(NS(=O)(=O)c3ccc(F)cc3)c2O[C@@H]1CN(C)Cc1ccc(C(=O)O)cc1`, the CPE inhibition is 49.4% (active).
With `COc1ccc(CN2[C@@H](CO)[C@@H]3c4ccccc4N(C(=O)Nc4ccccc4)C[C@@H]32)cc1` the figure was -9.93% (inactive); with `COc1ccc(-c2cc(NC=O)c3ncc(-c4cccc(C(=O)N(C)C)c4)n3c2)c(OC)c1`, -8.87% (inactive).
Consider `C[C@H]1CN([C@@H](C)CO)C(=O)c2cccc(NC(=O)Nc3ccccc3)c2O[C@H]1CN(C)S(=O)(=O)c1ccc(Cl)cc1`, for which the CPE inhibition is 29.2% (active).
Consider `C[C@@H]1CCCCO[C@H](CN(C)Cc2ccc(Cl)c(Cl)c2)[C@H](C)CN([C@@H](C)CO)C(=O)c2cc(NC(=O)CCC(F)(F)F)ccc2O1`, for which the CPE inhibition was 2.84% (inactive).
With `C[C@@H]1CN([C@H](C)CO)C(=O)c2cc(NC(=O)Nc3ccc4c(c3)OCO4)ccc2O[C@H]1CN(C)C(=O)Nc1ccccc1` the figure was 6.05% (inactive).
Consider `Cc1ccc(S(=O)(=O)N2C[C@]3(O)C[C@@H]4C(=O)N(c5ccccc5)C(=O)[C@@H]4C[C@]3(OC(=O)NC3CC3)C2)cc1`, for which the CPE inhibition was 0.334% (inactive).
With `C=C1C(=O)[C@]23C[C@H]1CCC2[C@@]1(C)C(C[C@@H]3O)[C@](C)(C(=O)O)CC[C@@H]1O` (some centres not stated) the figure was 74.8% (active); with `COc1ccccc1-c1sc2ccccc2c1C#CC1(O)CCCCC1`, -3.75% (inactive); with `COc1ccc(S(=O)(=O)Nc2cccc3c2O[C@H](CN(C)S(=O)(=O)c2ccc(OC)cc2)[C@@H](C)CN([C@H](C)CO)C3=O)cc1`, 21.2% (active).
With `CC(C)NC(=O)N(C)C[C@H]1Oc2c(NC(=O)C3CCCCC3)cccc2C(=O)N([C@@H](C)CO)C[C@H]1C` the figure was -3.61% (inactive); with `C[C@@H]1CCCCO[C@@H](CN(C)C(=O)C2CCCCC2)[C@@H](C)CN([C@H](C)CO)C(=O)c2cc(NC(=O)c3ccccc3)ccc2O1`, 17.1% (inactive).
With `C[C@H]1CN([C@@H](C)CO)C(=O)c2cccc(NC(=O)Nc3ccccc3)c2O[C@@H]1CN(C)S(=O)(=O)c1ccc(F)cc1` the figure was 13.7% (inactive); with `C[C@@H]1CN([C@@H](C)CO)C(=O)Cc2cc(NC(=O)C3CCCCC3)ccc2O[C@@H]1CN(C)C(=O)Nc1ccc(C(F)(F)F)cc1`, 2.75% (inactive); with `Cc1cccc(-c2ccc([C@H]3[C@@H](CO)N4CCCCN(Cc5cncnc5)C[C@H]34)cc2)c1`, 5.45% (inactive).
Consider `Cn1cnc(S(=O)(=O)N2C[C@H](O)COC[C@@H]3O[C@H](CC(=O)NCc4cccc(F)c4)CC[C@H]32)c1`, for which the CPE inhibition is -0.815% (inactive).
With `CCN(C[C@H]1[C@H](c2ccc(-c3ccccc3)cc2)[C@H](CO)N1CC1CC1)C(C)=O` the figure was -11.4% (inactive); with `C[C@H]1CN([C@@H](C)CO)C(=O)c2cccc(NC(=O)C3CCCCC3)c2O[C@H]1CN(C)C(=O)NC1CCCCC1`, 1.03% (inactive); with `COc1ccc(-c2cn(CC[C@H]3CC[C@@H](NC(=O)CCN4CCCCC4)[C@H](CO)O3)nn2)cc1`, -5.26% (inactive).
With `Cc1noc(C)c1NC(=O)Nc1ccc2c(c1)C(=O)N([C@H](C)CO)C[C@@H](C)[C@@H](CN(C)Cc1ccncc1)OCCCC[C@H](C)O2` the figure was 1.93% (inactive).
With `Cc1ccc(-n2c(SCC(=O)N3CCC(C(=O)O)CC3)nc3ccccc3c2=O)cc1C` the figure was 31.6% (active); with `Cc1noc(C)c1NC(=O)N(C)C[C@@H]1Oc2c(NC(=O)C3CCCCC3)cccc2C(=O)N([C@H](C)CO)C[C@@H]1C`, -0.956% (inactive).
Turning to `CCC(=O)Nc1ccc2c(c1)OC[C@@H](C)N(Cc1cncnc1)C[C@H](C)[C@@H](OC)CN(C)C2=O`, the CPE inhibition was 0.095% (inactive).
With `C[C@H]1CN([C@@H](C)CO)C(=O)Cc2cc(NC(=O)CCCCCC(=O)Nc3ccccc3N)ccc2O[C@H]1CN(C)C(=O)Nc1ccc(F)cc1` the figure was 6.87% (inactive).
With `C[C@H](CO)N1C[C@H](C)[C@@H](CN(C)C(=O)Nc2ccc3c(c2)OCO3)Oc2ccc(NC(=O)NC3CCCCC3)cc2CC1=O` the figure was 9.47% (inactive).
`CN1[C@@H]2c3ccc(-c4cccc(F)c4)c(=O)n3C[C@@H]2[C@@H](CO)[C@@H]1C(=O)NC1CCC1`: the CPE inhibition was -3.71% (inactive).
With `Cc1noc(C)c1NC(=O)Nc1cccc2c1O[C@H](CN(C)C(=O)Nc1c(C)noc1C)[C@@H](C)CN([C@@H](C)CO)C2=O` the figure was -1.85% (inactive); with `C[C@H](O)C#Cc1ccc2c(c1)O[C@H](CN(C)Cc1cccnc1)[C@H](C)CN([C@H](C)CO)S2(=O)=O`, 9.35% (inactive); with `O=C(Cc1cccnc1)N[C@H]1CC[C@H](CCn2cc(-c3ccccc3F)nn2)O[C@H]1CO`, 20% (active).
In the case of `Cc1ccc(S(=O)(=O)Nc2ccc3c(c2)C(=O)N(C)[C@H]2CC[C@H](CC(=O)O)O[C@H]2CO3)cc1`, the CPE inhibition was 4.91% (inactive).
Turning to `COC(=O)C[C@@H]1C[C@@H]2c3cc(NC(=O)NC4CCCC4)ccc3O[C@@H]2[C@@H](CO)O1`, the CPE inhibition is -3.24% (inactive).
With `CC(Oc1ccccc1)C(=O)Nc1c2c(nn1-c1ccccc1)CS(=O)C2` (configuration not stated) the figure was 2.29% (inactive); with `O=C(Cc1ccncc1)N[C@H]1CC[C@H](CCn2cc(-c3ccccc3F)nn2)O[C@@H]1CO`, -5% (inactive); with `CC1CC(C)(C)NC(=S)N1CCC(=O)N1CCN(Cc2ccccc2)CC1` (configuration not stated), 16.6% (inactive).
Take `CCC(=O)N(C)C[C@H]1Oc2ncc(C#C[C@@H](C)O)cc2C(=O)N([C@@H](C)CO)C[C@H]1C`: the CPE inhibition is 9.17% (inactive).
Turning to `CC(Oc1ccc(Br)cc1)C(=O)NCC(c1ccco1)N1CCCCC1` (configuration not stated), the CPE inhibition was -0.377% (inactive).
With `C[C@@H]1CN([C@H](C)CO)C(=O)c2cc(-c3cccc(C#N)c3)cnc2O[C@H]1CN(C)C(=O)C1CCC1` the figure was 27.5% (active); with `COc1ccccc1-c1cn(CC[C@@H]2CC[C@H](NC(=O)c3ccccc3F)[C@H](CO)O2)nn1`, 4.94% (inactive).
With `Cc1nc(SCc2ccc(F)cc2)c([N+](=O)[O-])[nH]1` the figure was 70.9% (active).
With `COCC(=O)N(C)C[C@@H]1Oc2cc(C#CCC(C)C)ccc2S(=O)(=O)N([C@@H](C)CO)C[C@@H]1C` the figure was -6.44% (inactive); with `C[C@H](CO)N1C[C@H](C)[C@@H](CN(C)S(=O)(=O)c2ccccc2)OCCCC[C@H](C)Oc2ccc(NC(=O)NC3CCCCC3)cc2C1=O`, -3.62% (inactive); with `C[C@H]1CN([C@@H](C)CO)S(=O)(=O)c2ccc(C#Cc3ccccc3)cc2O[C@@H]1CN(C)C(=O)C1CC1`, 19.8% (inactive).
With `O=C(C[C@@H]1CC[C@@H]2[C@H](COC[C@H](O)CN2S(=O)(=O)c2ccc(Cl)cc2)O1)N[C@@H]1CCN(Cc2ccccc2)C1`, the CPE inhibition was 3.99% (inactive).
Take `CO[C@@H]1CN(C)C(=O)c2ccc(NC(=O)c3ccccn3)cc2OC[C@@H](C)N(C(=O)C2CCCCC2)C[C@H]1C`: the CPE inhibition is -2.92% (inactive).
As for `CN1C[C@H]2[C@@H](c3ccccc31)[C@@H](CO)N2C(=O)Nc1ccccc1`, the CPE inhibition is 58.5% (active).
